Most compounds without a hit are left out; they make up all but 2.8% or so of the library.
GLS inh – inhibitors of human glutaminase (GLS); O94925; GLS enzymatic activity, qHTS titration; Potency, µM (highest dose often 45.5 µM), actives largely listed as inhibitors; 0.21% of 410,000 active
Target sequence (O94925 whole entry, looked up): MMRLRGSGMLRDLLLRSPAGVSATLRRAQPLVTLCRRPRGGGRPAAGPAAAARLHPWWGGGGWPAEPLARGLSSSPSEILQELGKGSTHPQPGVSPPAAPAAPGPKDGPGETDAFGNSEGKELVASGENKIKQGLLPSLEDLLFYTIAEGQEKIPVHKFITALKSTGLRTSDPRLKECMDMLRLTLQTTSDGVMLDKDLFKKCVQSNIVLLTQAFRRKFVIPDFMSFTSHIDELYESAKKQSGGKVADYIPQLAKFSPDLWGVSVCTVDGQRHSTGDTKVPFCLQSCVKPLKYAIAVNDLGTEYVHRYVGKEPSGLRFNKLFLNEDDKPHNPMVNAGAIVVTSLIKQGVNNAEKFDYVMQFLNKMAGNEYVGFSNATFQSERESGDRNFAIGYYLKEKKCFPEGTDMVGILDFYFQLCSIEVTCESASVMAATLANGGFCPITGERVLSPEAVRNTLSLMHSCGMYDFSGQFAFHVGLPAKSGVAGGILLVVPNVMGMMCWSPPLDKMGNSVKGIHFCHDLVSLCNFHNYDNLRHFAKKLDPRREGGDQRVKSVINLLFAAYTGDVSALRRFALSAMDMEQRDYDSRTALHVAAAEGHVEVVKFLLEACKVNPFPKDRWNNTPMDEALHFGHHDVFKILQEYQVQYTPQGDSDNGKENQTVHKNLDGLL
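Glutamate formation by hKGA was monitored fluorometrically using coupled glutamate oxidase, HRP and Amplex Red. Substrate was added as 1 mM L-glutamine solution; incubation was 30 min at RT after an initial read.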
GLP1R cytotox – cytotoxicity counter-screen for GLP-1 receptor inverse agonists; Potency, µM (doses to about 38.3 µM), usual class: inhibitors; HEK293 cAMP-luciferase reporter cells, luminescence, 24 h; 0.13% of 410,000 active; AID 624418;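 further: loss of luciferase light is scored as toxicity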
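Compound-treated cells are incubated 24 hr at 37 deg C under 5% CO2 after a 12 hour attachment period, then luciferase detection reagent is added and luminescence is measured following 12 min at room temperature; lowered signal indicates toxicity.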
GLP-1R agonist – activates the human GLP-1 receptor; HEK293 GLP-1R CRE-luciferase, luminescence, 4-6 h; cells express a hypersensitive GLP-1R form; 0.007% of 380,000 active; Potency, µM (highest dose often 45.6 µM), hits mostly activators
KCNH2 3.1 block – blocks the human KCNH2 3.1 channel isoform. 0.95% of 340,000 active. U2OS KCNH2 3.1, thallium flux FluxOr; stronger effect = lower value. activity change, % (tested at about 1.8 µM);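 active means maximum activity change below -70%; inconclusive means maximum activity change from -70% to -50%; inactive means maximum activity change above -50%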;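 further: thallium influx rate constant from kinetic fluorescence after stimulation buffer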
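FluxOr-based Tl+ influx in U2OS cells transduced with KCNH2 3.1 virus; rate constants normalized to DMSO controls.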
GLP-1R inv ag – GLP-1 receptor (human) inverse agonism. HEK293 GLP-1R CRE-luciferase, luminescence, 24 h; GLP-1R form is constitutively active. Potency, µM (titrated, usually from 38.3 µM), actives largely listed as inhibitors. 1.6% of 410,000 active; further: nearly all actives have a fitted effect of over 55% in size
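Readout was luciferase luminescence, measured 12 min after detection reagent at room temperature. Beforehand, GLP-1R reporter HEK293 cells had sat 12 h, then received compounds for 24 hr at 37 deg C.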
hERG WT inh – inhibitors of human wildtype KCNH2 potassium channel; 0.37% of 340,000 active; activity change, % at 1.84 µM; Q12809; U2OS, BacMam KCNH2, thallium flux FluxOr; stronger effect = lower value;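 active means maximum activity change below -70%; inconclusive means maximum activity change between -70% and -50%; inactive means maximum activity change above -50%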
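U2OS cells were transduced with wild-type KCNH2 virus (2.03 x 10^8 / mL) for 4 h at room temperature, then cultured overnight at 37 C. Thallium flux was read with FluxOr dye. Rate constants were normalized to DMSO controls.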
Of the large screens only hits and unclear results are named; the others gave an inactive call. Unless noted, the call rests on the fitted dose curve; in most records, active means well fitted curve in the direction sought with a large enough effect; inconclusive means small, poorly fitted or top-dose-only effect, or another doubt; inactive means no such curve, though single readings can be large; an effect the other way counts as inactive or inconclusive.

O=C(Nc1ccc(Cl)c([N+](=O)[O-])c1)C(Sc1ccccc1)c1ccccc1 (centres undefined)	GLP1R cytotox inconclusive, GLP-1R inv ag 8.9µM
O=C1OCCN1C(=O)[C@H]1[C@H](c2ccccc2)C(c2cccc(Cl)c2)=NN1c1ccc(Br)cc1	none
Cc1cccc(NC(=O)c2ccccc2-c2ccccc2)c1	none
Cc1ccc(-c2cn3nc(C)c(C)nc3n2)cc1	GLP-1R inv ag 1.41µM
O=C(NCCCCc1ccccc1)c1cccc(NC(=O)c2ccccc2)c1	GLP-1R inv ag 10µM
COc1ccc(-c2noc(-c3ccc(N4CCCCC4C)c([N+](=O)[O-])c3)n2)cc1OC (centres undefined)	none (no result: GLP-1R agonist, KCNH2 3.1 block, hERG WT inh)
O=C(c1cc(Br)c(Br)s1)N1CCOCC1	hERG WT inh -201
CCc1ccc([C@@H]2CC=C(C(=O)O)[C@H](c3ccc(C(C)(C)C)cc3)N2S(=O)(=O)c2ccc(C)cc2)cc1	GLP-1R inv ag 13µM (no result: KCNH2 3.1 block)
COC(=O)C1Sc2[nH]c(=O)sc2C2c3ccccc3OC(=O)C12 (centres undefined)	none (no result: GLS inh)
COc1cc(CNCCO)ccc1OCCc1ccccc1	GLP-1R inv ag 1µM
CN1CCN(CC(O)COC(c2ccc(Cl)cc2)c2ccc(Cl)cc2)CC1 (centres undefined)	KCNH2 3.1 block -94, GLP-1R inv ag inconclusive
O=C(CSc1nnc2n(C3CCCC3)c(=O)c3ccccc3n12)N1CCCCCC1	GLP1R cytotox inconclusive
O=C(COc1ccc(/C=N/NS(=O)(=O)c2ccccc2)cc1)Nc1cccc(Cl)c1	GLP-1R inv ag 10µM
COc1cccc(/C=N/Nc2ccccc2C(=O)O)c1O	GLP-1R inv ag inconclusive
O=C(CSc1nc2cc(Cl)ccc2c(=O)n1Cc1ccco1)Nc1ccc(S(=O)(=O)N2CCOCC2)cc1	KCNH2 3.1 block -75
CC(C(=O)Nc1ccc(C#N)cc1)N(C)CC(=O)Nc1cccc(F)c1 (centres undefined)	none
O=C(Cc1cccs1)Nc1ccc(S(=O)(=O)N2CCCCC2)cc1	GLP-1R inv ag 10µM (no result: KCNH2 3.1 block)
Cc1ccc(S(=O)(=O)c2cn(CC(=O)Nc3ccc4c(c3)OCO4)c3ccc(C)cc3c2=O)cc1	none (no result: KCNH2 3.1 block, hERG WT inh)
Cc1cccc(/C=C/c2onc(C)c2[N+](=O)[O-])n1	GLP1R cytotox inconclusive, GLP-1R inv ag 2.8µM
O=C(CCCc1ccccc1)Nc1ccnn1C1CCN(Cc2ccccc2F)CC1	GLP-1R inv ag inconclusive
Cc1ccc(-c2csc(N3CCC[C@@H]3C(=O)NCCn3c(-c4ccncc4)nc4ccccc43)n2)cc1	KCNH2 3.1 block -105, GLP-1R inv ag 13µM
CC1CCCN(c2ccc3nc4ccccc4c(=O)n3n2)C1 (centres undefined)	GLP-1R inv ag 5µM
Cc1cc(-c2nn(-c3ccccc3F)cc2CN2CCC(O)CC2)c(C)s1	GLP-1R inv ag inconclusive
COc1ccc(Nc2cc(C)c3c(O)cccc3n2)cc1	GLP-1R inv ag 12.6µM
Cc1ccccc1OCC(O)Cn1c2ccccc2c2ccccc21 (centres undefined)	none
O=C(NCc1cccc(Cl)c1)c1cc(COc2ccc3ncccc3c2)on1	GLP-1R inv ag 10µM
Cc1ccc(S(=O)(=O)N2[C@@H](c3ccc(Cl)cc3)C(C(=O)O)=CC[C@H]2c2ccc(Cl)c(Cl)c2)cc1	GLP-1R inv ag 3.5µM
CC1CCc2nc3ccccc3c(C(=O)OCC(=O)N3CCc4ccccc43)c2C1 (centres undefined)	none
O=c1oc2cc(O)ccc2c2ccccc12	none
CC1CCCCC1NC(=O)CCN1C(=O)C2C3C=CC(C3)C2C1=O (centres undefined)	none
CC(=O)Nc1ccc(C(=O)OCC(=O)NCc2ccccc2)cc1	none
COc1ccc(NC(=O)COC(=O)c2c3c(nc4ccccc24)CCCC3)cc1Cl	GLP1R cytotox inconclusive, GLP-1R inv ag 3.5µM
Cc1ccc(C(=O)N/C(=C\c2ccc(C(C)C)cc2)C(=O)NCCCN2CCOCC2)cc1	none
COc1ccc(NC(=O)COC(=O)c2c3c(nc4ccccc24)CCCC3)cc1	GLP-1R inv ag inconclusive
C=CCN=c1scc(-c2ccc(F)cc2)n1/N=C/c1ccccn1	GLP-1R agonist inconclusive, GLP-1R inv ag inconclusive
Cc1oc2ncn(CC(C)C)c(=O)c2c1C(=O)Nc1cc(F)ccc1F	none (no result: GLP-1R agonist, KCNH2 3.1 block, hERG WT inh)
O=c1c2c(-c3cccs3)csc2ncn1-c1ccccc1	GLP-1R inv ag inconclusive
O=C(COc1ccc(Cl)cc1Br)NC(=O)NC1CCCC1	GLP-1R inv ag 10µM
O=C(O)c1ccc(/C=C/c2ccc3cccc(O)c3n2)cc1	none
O=C(c1cc(-c2ccccc2)nc2ccccc12)N1CCc2ccccc2C1	GLP-1R inv ag 11µM
N#CC1(NC(=O)COC(=O)c2ccc(Cl)nc2)CCCCC1	none
Cc1ccc(-c2noc(CN(C3CCCCC3)S(=O)(=O)c3ccc(C)cc3)n2)cc1	GLP-1R inv ag inconclusive (no result: GLP-1R agonist, KCNH2 3.1 block, hERG WT inh)
CCc1cccc(NC(=O)Cn2nc(-c3cc(C)ccc3C)ccc2=O)c1	GLP-1R inv ag inconclusive (no result: GLP-1R agonist, KCNH2 3.1 block, hERG WT inh)
O=C(NC(Cc1ccccc1)C(=O)N1CCc2ccccc2C1)c1ccccc1 (centres undefined)	GLP-1R inv ag 8.9µM
CCCC(C)C(=O)Nc1ncc(S(=O)(=O)c2ccc([N+](=O)[O-])cc2)s1 (centres undefined)	GLP1R cytotox inconclusive, KCNH2 3.1 block -106, hERG WT inh -102
COc1ccc(CCN(C)C(=O)/C=C/c2c(Cl)nc3ccccn23)cc1OC	none
FC(F)(F)c1cccc(CN2CCC(c3cc(-c4cccs4)n[nH]3)CC2)c1	GLP1R cytotox inconclusive, GLP-1R inv ag 6.31µM
CC1CCN(S(=O)(=O)c2ccc3c(ccn3CC(=O)NCc3ccc(N(C)C)cc3)c2)CC1	none (no result: GLP-1R agonist, KCNH2 3.1 block, hERG WT inh)
Cc1ccc(-n2cnc3scc(-c4cccs4)c3c2=O)cc1	GLP-1R inv ag 10µM
COc1ccc(-c2cc(C(=O)Nc3ccc(S(=O)(=O)Nc4onc(C)c4C)cc3)c3ccccc3n2)cc1OC	KCNH2 3.1 block -81

High-throughput results as filed in PubChem.
